HT1080 IDH1KD tx – toxicity to HT-1080 IDH1 knockdown cells (counter line); HT-1080 IDH1 knockdown viability, ATP luminescence, 48 h; Potency, µM (series often up to 46.1 µM), for inactives: at the top dose activity, negative = toxicity, usual class: cytotoxic; 360,000 compounds, 2% hits;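 also: potency is read from the fitted curve at half-maximal effect; 0% = DMSO wells and -100% = cell-free medium wells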
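In this qHTS, HT-1080 cells depleted of IDH1 are exposed for 48 h at 37 °C to compound titrations. Toxicity is scored from CellTiter-Glo luminescence, with DMSO as full viability and medium alone as none.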
DT40 TDP1 no CPT – qHTS for Inhibitors of human tyrosyl-DNA phosphodiesterase 1 (TDP1): qHTS in cells in absence of CPT | 420,000 compounds, 15% hits | DT40 Tdp1-/- hTDP1 cells, no CPT, ATP luminescence, 48 h | AID 686978, 2013 | Potency, µM (top dose mostly 46.2 µM), for the others: at the highest dose activity change, negative = growth inhibition, actives largely listed as inhibitors; also: potency is read from the fitted curve at half-maximal effect; nearly all actives have a fitted effect of over 55% in size
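Growth of hTDP1-complemented DT40 Tdp1-knockout cells is measured by ATP luminescence after at least 48 hr compound exposure at 37 °C, with DMSO substituting for the 20 nM CPT used in the parallel screen.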
HT1080-NT tox – kills 2HG-producing HT-1080-NT fibrosarcoma cells; 360,000 compounds, 1.6% hits; Potency, µM (series often up to 46.1 µM), inactives show at the highest dose activity, negative = less viability, most hits filed as cytotoxic; HT-1080-NT fibrosarcoma viability, CellTiter-Glo ATP luminescence, 48 h;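 also: NT is the 2HG producing partner of a matched IDH1 knockdown line; potency is read from the fitted curve at half-maximal effect; 0% = DMSO-treated cells and -100% = media-only wells without cells; nearly all actives have a fitted effect of over 55% in size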
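Compounds were tested in concentration-response format on HT-1080-NT cells for 48 hours at 37 degrees C. Cell viability came from CellTiter-Glo luminescence; curves were classified by r2, response magnitude and activity.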
IL1B secr inh – blocks inflammasome-driven IL-1 beta release | activity change, % at 57.5 µM | THP-1 LPS/ATP IL-1B secretion, AlphaLISA, 16 h; stronger effect = lower value | 360,000 compounds, 4.7% hits; in the data active = activity change below about -50%; inconclusive = mostly about -30% to -49%
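THP-1 cells pretreated 1 hr with compounds (up to 57.5 uM final), then stimulated with LPS (250 ng/mL final) plus ATP (1.25 mM final); secreted IL-1B measured by AlphaLISA after 16 hr, decreased signal indicating inhibition.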
DT40 TDP1 CPT – DT40-hTDP1 cell growth loss with CPT | chicken DT40 Tdp1-/-;hTDP1 cells + 20 nM CPT, ATP luminescence, 48 h | Potency, µM (doses to about 46.2 µM), for the others: at the top dose activity change, negative = growth inhibition, most hits filed as inhibitors | 420,000 compounds, 12% hits | AID 686979; also: potency is read from the fitted curve at half-maximal effect; nearly all actives have a fitted effect of over 55% in size
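Chicken DT40 Tdp1-/- cells stably complemented with human TDP1 were seeded at 400 cells/well in medium containing 20 nM camptothecin, exposed to pin-transferred compounds, and grown at 37 °C for at least 48 hr. Viability was read as ATP luminescence.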
* marks the source's active call; other numbers are inactive results; ? = inconclusive; / = not tested or not shown. Compounds with a hit are over-represented: about 19% of the library has one in this group of screens. Unless noted, calls follow the shape of the dose curve; as a rule, active = well fitted curve in the direction sought with a large enough effect; inconclusive = small, poorly fitted or top-dose-only effect, or another doubt; inactive = no such curve, though single readings can be large; an effect the other way counts as inactive or inconclusive. Unless noted, % is scaled to controls: 0 for no effect and ±100 for the full control effect.

SMILES	HT1080 IDH1KD tx	DT40 TDP1 no CPT	HT1080-NT tox	IL1B secr inh	DT40 TDP1 CPT
Cc1ccc(S(=O)(=O)Nc2ccc(Br)cc2/C=N/n2cnnc2)cc1	?	29µM*	13µM*	11	?
Cc1cc(Nc2ccc3c(c2)OCCO3)c2cc(Cl)ccc2n1	-17%	15µM*	1%	-116*	?
COc1ccc(/C=C2\SC(=O)N(CCNC(=O)CCS(=O)(=O)c3ccc(C)cc3)C2=O)cc1	-7%	21µM*	-3%	-12	13µM*
C=C1C=C(C)n2ncc(C(=O)Nc3cccc4cnccc34)c2N1	/	11µM*	/	/	16µM*
O=C(COc1ccc(-c2nnco2)cc1)N1CCOCC1	-2%	7%	0%	0	4%
COc1ccc(NC(=O)CSC2=Nc3ccccc3C3=NC(CCC(=O)NCc4ccco4)C(=O)N23)cc1 (centres undefined)	/	12µM*	/	/	12µM*
COc1ccc(-c2nc3sc(CCNC(=O)c4cc(OC)c(OC)c(OC)c4)c(C)n3n2)cc1	/	16µM*	/	/	23µM*
CC(=O)NN1C(=O)/C(=C\c2ccc(Br)o2)SC1=S	?	16µM*	?	-97*	?
NC(=O)c1cc(S(=O)(=O)N2CC=C(c3ccccc3)CC2)cs1	14%	3%	12%	16	-4%
O=C(O)CC(c1ccccc1)N1C(=O)c2cccc([N+](=O)[O-])c2C1=O (centres undefined)	9%	8%	5%	16	-1%
O=C(OCc1ccccc1F)c1cc2ccccc2cc1O	6%	0%	8%	-15	16%
C/C(=N\NC(=O)c1nnn(-c2nonc2N)c1CN1CCOCC1)c1ccc(CC(C)C)cc1	-10%	-8%	-8%	50	7%
CCc1ccc(NC(=O)C(=O)NCCc2csc(-c3ccc(C(F)(F)F)cc3)n2)cc1	/	?	/	/	-19%
O=C(O)[C@H]1CCCC[C@H]1C(=O)Nc1ccc(Nc2ccccc2)cc1	-1%	?	1%	-9	-13%
Cc1ccc(Nc2c(-c3ccco3)nc3nc(C)cc(C)n23)cc1	-16%	?	-10%	5	?
OC(c1cccc(Cl)c1)c1nc(-c2ccoc2)cs1 (centres undefined)	?	?	?	0	?
Cc1cccc(N2CCN(C(=O)Cn3cnc4sc(C)c(S(=O)(=O)N5CCN(c6ncccn6)CC5)c4c3=O)CC2C)c1 (centres undefined)	/	15µM*	/	/	16µM*
N#CC(=C(O)COC(=O)CCC1CCCCC1)c1nc2ccccc2[nH]1	17%	5.2µM*	8%	-98*	5.8µM*
COc1nnc(-c2ccc(N3CCCCC3)c(NC(=O)C3CCCCC3)c2)c2ccccc12	-5%	?	-7%	66	-23%
Cc1ccc(F)c(S(=O)(=O)NC(=O)C2(C)CCN2C(=O)c2cccc3ccccc23)c1 (centres undefined)	?	-1%	9%	26	-6%
CCN(C(=O)Cn1c(=O)n(Cc2ccccc2)c(=O)c2ccccc21)c1cccc(C)c1	-3%	?	-7%	-24	-11%
Cc1ccc(OCC(=O)Nc2cccc(C)n2)c(C)c1	-5%	-13%	-1%	-26	-12%
CNC(=O)Nc1ccc(S(N)(=O)=O)cc1	12%	5%	-11%	7	11%
NC(=O)C1CCCN(C(=O)c2[nH]c(C(F)(F)F)nc2-c2ccccc2)C1 (centres undefined)	11%	0%	6%	16	1%
CCN(CC)c1ccc2c(Cl)c(Br)c(=O)oc2c1	21µM*	23µM*	18µM*	-100*	18µM*
SMILES	HT1080 IDH1KD tx	DT40 TDP1 no CPT	HT1080-NT tox	IL1B secr inh	DT40 TDP1 CPT
CC(C)(C)NC(=O)C1(C)CCC(=O)N1CC(F)(F)F (centres undefined)	1%	15%	20%	13	0%
COc1ccc(C2=C(C)C(=NCCCN3CCN(c4cc(C)ccc4C)CC3)NS2(=O)=O)cc1	/	-103%	/	/	4.6µM*
CCN(CC)c1ccc(C(=O)N/N=C(\C)c2ccc(OC)c(OC)c2)cc1	?	26µM*	-13%	6	-4%
Cc1cccc(C)c1-n1nnnc1C1c2ccccc2C(=O)N1CCc1ccccc1F (centres undefined)	1%	16µM*	12%	7	?
Cc1ccc(N/C=C(\C2OC(=O)c3ccccc32)[N+](=O)[O-])c(C)c1 (centres undefined)	0%	-30%	1%	-77*	1%
O=[N+]([O-])c1ccccc1S(=O)(=O)NC1CCCC1	14%	-3%	23%	17	0%
COc1ccccc1N1CCN(C(CNC(=O)C2CCCCC2)c2cccnc2)CC1 (centres undefined)	1%	10µM*	-4%	6	8.2µM*
O[C@@H]1C[C@H](c2ccc(Cl)cc2)N(Cc2cccs2)C[C@H]1n1cc(-c2ccc(F)cc2)nn1	14%	?	7%	43	-21%
O=C(COC(=O)c1sc2ccccc2c1Cl)Nc1ncc(Cl)cc1Cl	-3%	-28%	-17%	45	7%
CCC(C)NS(=O)(=O)c1ccc(NC(=O)CNCc2cccs2)cc1 (centres undefined)	-12%	?	-23%	25	?
COCCN(Cc1cc2c(C)cc(C)cc2nc1Cl)C(=O)c1ccccc1F	3%	8.2µM*	8%	5	10µM*
CCOC(=O)CN1C(=O)CSc2ccc(S(=O)(=O)N3CCCC3)cc21	17%	?	24%	-52*	-13%
CC(=O)c1c(C)[nH]c(C(=O)OCn2nnc3ccccc3c2=O)c1C	-11%	16µM*	-9%	13	16µM*
Cc1ccc(C)c(N(C)S(=O)(=O)c2ccc3[nH]cc(C(=O)NCCN4CCOCC4)c(=O)c3c2)c1	1%	?	-2%	-63*	-24%
Cn1c(=O)oc2cc(S(=O)(=O)N3CCC(C(=O)N4CCN(c5cccc(Cl)c5)CC4)CC3)ccc21	/	1.5µM*	/	/	4.1µM*
Cc1noc(C)c1S(=O)(=O)N(CC(=O)Nc1ccc(C(F)(F)F)cc1)c1ccc(C(C)C)cc1	/	23µM*	/	/	16µM*

From PubChem BioAssay
